Bioassay records from PubChem BioAssay.
PfHsp90 set2 – reduces growth (ATP signal) of yeast expressing P. falciparum Hsp90 | S. cerevisiae expressing PfHsp90, BacTiter-Glo ATP, 48 h; yeast lacking PDR1 and PDR3 efflux regulators | inhibition, % at 9.4 µM | 0.32% of 310,000 active;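 active = every replicate shows inhibition above about 80%, whatever the replicate mean, limit read from the data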;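 also: 0% = DMSO neutral controls and 100% = 20 µM radicicol positive controls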
EBI2 antag – blocks human EBI2 receptor beta-arrestin signaling; P32249; EBI2 beta-arrestin recruitment, luminescence, 7a,25-OHC stimulated; inhibition, % at 5 µM; 0.81% of 360,000 active; AID 651636; in the data active = inhibition above about 38%;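 also: enzyme fragment complementation signal reports receptor beta-arrestin coupling in cells; 0% = agonist plus DMSO wells and 100% = wells without agonist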
Target sequence (P32249 whole entry, looked up, the tested form may be a part): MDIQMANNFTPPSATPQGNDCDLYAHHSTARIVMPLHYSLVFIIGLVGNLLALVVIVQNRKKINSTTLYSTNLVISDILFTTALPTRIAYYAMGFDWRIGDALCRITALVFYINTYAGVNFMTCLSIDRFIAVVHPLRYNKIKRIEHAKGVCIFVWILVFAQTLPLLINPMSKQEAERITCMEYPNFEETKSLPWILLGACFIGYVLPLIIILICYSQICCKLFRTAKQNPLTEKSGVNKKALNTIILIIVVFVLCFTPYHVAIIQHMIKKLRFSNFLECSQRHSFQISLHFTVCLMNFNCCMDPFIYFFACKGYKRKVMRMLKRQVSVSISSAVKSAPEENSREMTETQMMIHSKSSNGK
tim10-1 inh – growth inhibitors of tim10-1 mutant yeast; inhibition, % at 20 µM; 2.2% of 330,000 active; AID 463190; S. cerevisiae tim10-1 ts strain growth, BacTiter-Glo, 24 h;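 active = inhibition of at least 40%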;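 also: mutant grown at 25 °C; 0% = DMSO wells with yeast and 100% = wells holding no yeast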
TIM10 inh – TIM10 yeast growth inhibition | inhibition, % at 10 µM | S. cerevisiae TIM10 strain growth, BacTiter-Glo luminescence, 24 h | 1.4% of 330,000 active;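 active = inhibition of 40% or more at the single tested concentration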;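 also: wild-type TIM10 isogenic control strain grown at permissive 25 °C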
SKKanGAS inh – blocks kanamycin growth of S. pyogenes SKKanGAS strain; BacTiter-Glo, 6 h; inhibition, % at 7.5 µM; 1.3% of 300,000 active;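 active = mean replicate score, as percent of positive control median, at least 50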;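 also: strain carries kanamycin resistance gene driven by streptokinase promoter and grows in 40 µg/ml kanamycin; loss of luminescence reflects streptokinase promoter inhibition or plain growth inhibition; 0% = median of DMSO wells and 100% = positive control at its reference dose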
tim23-1 inh – growth inhibitors of tim23-1 mutant yeast. AID 463212. S. cerevisiae tim23-1 growth, BacTiter-Glo luminescence, 24 h. inhibition, % at 20 µM. 1.3% of 330,000 active;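 active = growth inhibition of the mutant yeast at or above 50%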;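 also: temperature-sensitive mutant grown at 25 °C; plate controls were DMSO-treated mutant yeast for no effect and medium wells lacking yeast for full effect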
EBI2 antag conf – confirmation of human EBI2 receptor antagonists. EBI2 beta-arrestin luminescence, 7a,25-OHC antagonism. 29% of 2,400 active. shares compounds with EBI2 antag. inhibition, % at 5 µM;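 active = inhibition of at least 50%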
EBI2 ag – counter-screen for EBI2 antagonists: EBI2 agonist activity | shares compounds with EBI2 antag | EBI2-expressing cells, agonist mode, luminescence, 60 min; 0% vehicle, 100% 7α,25-dihydroxycholesterol control | activation, % at 5 µM | 2,400 tested, under 10 active | AID 652000;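 active = activation of at least 50%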
bGal cs – counter-screen for EBI2 antagonists: E. coli beta-galactosidase inhibition. shares compounds with EBI2 antag. purified beta-galactosidase, luminescent Galacton Star, 15 min. inhibition, % at 5 µM. 1% of 2,400 active;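 active = replicate-average signal at least 3 plate SD below neutral wells, shown as high inhibition, flagging enzyme-inhibiting false positives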;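 also: 0% = DMSO wells with enzyme and 100% = wells lacking enzyme; higher means stronger loss of beta-gal luminescence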
Numbers without * were called inactive; / = no result shown. Compounds with a hit are over-represented: about 4.7% of the library has one in this group of screens.

SMILES	PfHsp90 set2	EBI2 antag	tim10-1 inh	TIM10 inh	SKKanGAS inh	tim23-1 inh	EBI2 antag conf	EBI2 ag	bGal cs
c1ccc(-c2csc(Nc3ccc4c(c3)OCO4)n2)cc1	/	44.5*	/	/	/	/	46.9	0.9	6.4
COc1cc2c(=O)n(CC3CCCO3)c(=O)n(CC(=O)Nc3ccccc3)c2cc1OC (stereo not drawn)	-29.8	-4.8	-7.1	8.1	-4.6	12.2	/	/	/
Cn1c2ccccc2c(=O)c2c(=O)n(Cc3ccco3)c(-c3ccc(F)cc3)nc21	4.0	-13.9	-6.7	17.9	12.6	18.0	/	/	/
COc1ccc(C2=CC(=O)CC(c3ccc(OC)cc3)C2)cc1 (stereo not drawn)	-13.8	51.5*	21.9	12.3	-2.6	24.8	29.5	-1.9	-12.6
O=C(c1ccccc1)N1CCN(C(=O)c2ccc(OC(F)(F)F)cc2)CC1	-1.6	52.7*	-11.6	-7.0	-1.1	-10.9	28.0	1.7	11.3
Cc1ccc(C2CC(=O)C=C(Nc3ccc(Cl)cc3)C2)cc1 (stereo not drawn)	9.3	74.6*	19.6	24.9	1.5	21.1	64.4*	2.7	5.9
O=C(/C=C/c1cccs1)N1CCN(Cc2ccc3c(c2)OCO3)CC1	4.7	64.3*	5.2	22.6	0.1	13.7	43.8	-0.7	-13.1
Cc1c(NC(=O)CN2CCN(c3ccc(O)cc3)CC2)c(=O)n(-c2ccccc2)n1C	6.7	-7.5	-10.9	-0.7	6.8	0.7	/	/	/
COc1ccc(-c2csc(NC(CO)c3nc4ccccc4n3Cc3ccc(C)cc3)n2)cc1 (stereo not drawn)	-33.8	6.6	36.9	29.4	31.0	29.2	/	/	/
COc1ccccc1NC(=O)c1ccc(Br)c(S(=O)(=O)N2CCCC2)c1	-6.9	-4.5	34.1	9.9	-2.4	27.9	/	/	/
O=C(CSc1ccc(Cl)cc1)N1CCN(c2c(Cl)cccc2[N+](=O)[O-])CC1	-10.7	94.0*	7.0	-5.7	4.1	6.3	86.4*	1.3	4.0
N#Cc1ccccc1NC(=O)COC(=O)/C=C/c1ccc(S(=O)(=O)N2CCOCC2)cc1	24.7	12.6	14.6	7.3	/	6.8	/	/	/
CN(C)S(=O)(=O)c1ccc(C(=O)NCCSc2ccc(Br)cc2)cc1	/	65.2*	19.0	19.4	-17.5	11.2	47.2	0.8	2.1
CCOc1ccc(CN2CCN(Cc3cc4c(cc3Cl)OCO4)CC2CCO)cc1 (stereo not drawn)	8.5	8.8	1.0	4.0	-4.2	20.4	/	/	/
CCN(c1ccc(NC(=O)COC(=O)c2ccc(C)s2)cc1)C(C)C	/	50.2*	14.9	6.4	-11.3	29.6	34.0	0.1	7.0
CCOc1ccccc1N1CCN(C(=O)c2cc3c(C)cc(C)cc3[nH]2)CC1	-6.8	52.3*	30.7	31.7	29.3	44.6	34.6	0.4	9.8
O=C(O)CSc1nnc(-c2ccc(Cl)cc2Cl)n1-c1ccccc1	1.4	-2.8	-7.0	5.3	-0.7	4.7	/	/	/
COc1cccc(NC(=O)CSc2nnc(-c3ccoc3C)n2C)c1	-23.3	-9.6	-9.0	12.4	-1.9	4.6	/	/	/
Cc1ccc(C(=O)Nc2ccccc2N2CCCCC2)cc1	16.2	0.0	22.0	9.5	19.2	25.7	/	/	/
O=C(c1ccccc1)C1CCN(C(=O)c2ccc(Cl)cc2)CC1	-0.8	86.4*	16.0	-11.9	-5.6	19.1	72.5*	1.7	5.4
COc1ccc(C(=O)/C=C/c2ccc(C)cc2)c(OC(=O)c2ccc([N+](=O)[O-])cc2)c1	11.0	81.6*	14.8	-0.9	10.4	7.0	28.3	-0.6	-12.8
CN(C)c1ccnc2sc3c(SCc4ccc(Cl)cc4)ncnc3c12	12.7	54.3*	13.0	9.1	-6.4	-2.9	21.2	-1.4	-7.0
Cc1ccc(-c2nnc(NCc3ccccc3)c3ccccc23)cc1	18.0	31.2	21.6	29.5	13.0	24.9	/	/	/
COc1cc2c(cc1NC(=S)NC(=O)/C=C/c1ccco1)oc1ccccc12	-2.8	55.2*	11.9	11.7	2.3	4.0	51.1*	-1.7	-15.9
COCCOC(=O)c1c(NC(=O)CN(C)c2ccccc2)sc(C(N)=O)c1C	6.2	88.0*	13.9	7.8	6.1	3.7	53.9*	2.8	11.0
SMILES	PfHsp90 set2	EBI2 antag	tim10-1 inh	TIM10 inh	SKKanGAS inh	tim23-1 inh	EBI2 antag conf	EBI2 ag	bGal cs
CCOC(=O)C1CCN(C(=O)c2cc3cc(C)ccc3[nH]2)CC1	-22.8	84.5*	29.6	11.4	-2.6	30.7	67.0*	-1.2	-5.7
COc1ccc(N(CC(=O)NCCSc2ccccc2)S(=O)(=O)c2ccccc2)cc1	-7.4	88.2*	17.2	-9.9	-0.1	17.3	59.5*	1.6	4.0
CN(Cc1cccc(F)c1)C(=O)c1ccccc1Sc1ccccc1C#N	1.1	7.9	35.4	4.3	8.3	34.0	/	/	/
NC(=S)Nc1cccc2cccnc12	6.2	-4.5	21.2	3.8	-2.9	22.8	/	/	/
O=C(CCS(=O)(=O)c1ccccc1)NNC(=O)CSc1ccccc1F	-2.9	-7.5	-0.4	4.7	/	2.8	/	/	/
CC(C)C1C(=O)N(Cc2cn(CCC3OCCO3)nn2)CCS(=O)(=O)N1Cc1ccc(-c2ccc(F)cc2Cl)cc1 (stereo not drawn)	/	-2.5	/	/	/	/	/	/	/
CC(C)c1ccc(NC(=S)Nc2ccc(OC(F)(F)F)cc2)cc1	-45.4	55.3*	-17.4	5.9	-0.7	7.7	51.0*	2.5	3.1
CN1c2ccccc2C(C)(C)C12C=Nc1c(cc(N3CCOCC3)c3ccccc13)O2 (stereo not drawn)	-24.9	15.4	23.8	7.5	24.1	20.7	/	/	/
O=C1C=C(c2cccc3c2sc2ccccc23)C[C@@H](c2ccc(Cl)cc2)C1	-32.1	45.0*	4.1	4.6	/	-3.1	33.6	0.8	3.8
CC(C)NC(=O)C1CCN(C(=O)c2ccc(-c3ccccc3)cc2)CC1	55.2	44.0*	6.1	-4.8	-2.1	9.0	41.9	-1.5	-20.2
COc1ccc([N+](=O)[O-])cc1NS(=O)(=O)c1ccc(C)cc1	6.0	7.3	-1.4	20.3	9.7	35.2	/	/	/
CCN(CC)S(=O)(=O)c1ccc(S(=O)(=O)N2CCN(C(=O)c3ccco3)CC2)cc1	-11.9	4.6	8.3	-5.3	-6.6	-1.3	/	/	/
Cc1sc2ncnc(N3CCC(C(=O)NNC(=O)COc4ccc(Br)cc4)CC3)c2c1C	6.3	56.9*	17.2	7.7	25.8	22.9	35.8	-1.1	-8.5
CN(C(=O)c1cccc(NC(=O)Cc2ccc(NC(=O)C3CCN(S(=O)(=O)c4cccc([N+](=O)[O-])c4)CC3)cc2)c1)C1CCC1	-13.3	76.5*	/	/	/	/	14.3	-2.0	-3.7
COc1ccc(/C=C/C(=O)c2ccc3c4c(cccc24)CC3)cc1	-17.0	56.5*	5.8	6.5	-7.8	12.7	35.9	1.6	4.5
Cc1ccc(S(=O)(=O)/N=c2\ccc(Cl)cn2C(F)F)cc1	7.4	-3.3	20.2	2.5	-10.3	11.7	/	/	/
